From the supplement of paper PMC7411054 come the findings set out here.

Common to all, as to settings: treatment time: 24 h
Test [1] has as its system A549-ACTB-RAB5A. Kind of test: lowest phenotypically active concentration; higher = less potent. The essentials: (§1)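 The reporter lines, fifteen in total and built by gene editing in A549, HepG2 and WPMY1 cells, used BFP for segmentation alongside GFP and RFP/FusionRed markers. Each was treated at 0.3, 1, 3 or 9 µM for 24 h in four wells and then imaged live, with live-cell features normalised to solvent control wells. Deviation meant ≥3 of 4 wells beyond the 95th percentile of control Euclidean distances; reproducibility meant a median replicate Pearson correlation above the 95th percentile of non-replicates. Only conditions meeting both were scored as phenotypically active.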

Test [2] concerns A549-GM130-SQSTM1. The description is as above. Put shortly: as §1
In test [3] the test system is A549-TUBA1B-RELA. Described as above. Put shortly: as §1
Test [4] relates to HepG2-ACTB-RAB5A. The test is described as above. The essentials: as §1
In test [5] the test system is WPMY1-GM130-SQSTM1. The description is as above. Put shortly:
as §1

Test [6] relates to A549-ACTB-RAB5A. The test can be described thus: phenotypically active (imaging signature differs from DMSO and reproducible) at any of 0.3-9 uM (binary (1 = active, 0 = inactive)); higher = active. The essentials: as §1
The subject of another test is A549-CANX-COX4. The test is described as above. Put shortly: as §1
The subject of test [7] is A549-GM130-SQSTM1. The description is as above. Put shortly: as §1
For the next test, the system named is A549-TP53BP1-CLTA. The test is described as above. Put shortly: as §1
Test [8] concerns A549-TUBA1B-RELA. The test is described as above. The essentials: as §1
Test [9] deals with HepG2-ACTB-RAB5A. The description is as above. The essentials:
as §1

A further test deals with HepG2-CANX-COX4. The description is as above. The essentials:
as §1

Another test relates to HepG2-GM130-SQSTM1. Described as above. The essentials:
as §1

In a further test the test system is HepG2-TP53BP1-CLTA. The description is as above. The essentials:
as §1

The next test relates to HepG2-TUBA1B-RELA. The test is described as above. The essentials: as §1
The subject of a further test is WPMY1-ACTB-RAB5A. Described as above. The essentials: as §1
In another test the test system is WPMY1-CANX-COX4. Described as above. Put shortly: as §1
The subject of test [10] is WPMY1-GM130-SQSTM1. The description is as above. Put shortly:
as §1

The test system of another test is WPMY1-TP53BP1-CLTA. Described as above. The essentials: as §1
Another test concerns WPMY1-TUBA1B-RELA. The description is as above. Put shortly:
as §1

Take `CN(C)CC(O)Cn1c2ccc(Br)cc2c2cc(Br)ccc21` (stereo unspecified) [Wiskostatin]: the “lowest phenotypically active concentration” value was found to be 3 µM with A549-ACTB-RAB5A [1]; 1 µM with A549-GM130-SQSTM1 [2]; 1 µM in the test with A549-TUBA1B-RELA [3]; 3 µM in the test on HepG2-ACTB-RAB5A [4]; 3 µM in the test with WPMY1-GM130-SQSTM1 [5]. Further, the phenotypically active in the test with A549-ACTB-RAB5A [6] is 1 (active); in the test with A549-CANX-COX4, 0 (inactive); in the test on A549-GM130-SQSTM1 [7] it was 1 (active); in the test with A549-TP53BP1-CLTA, 0 (inactive); in the test on A549-TUBA1B-RELA [8], 1 (active); in the test on HepG2-ACTB-RAB5A [9] it was 1 (active). Besides, the phenotypically active in the test with HepG2-CANX-COX4, in the test with HepG2-GM130-SQSTM1, in the test with HepG2-TP53BP1-CLTA, with HepG2-TUBA1B-RELA, in the test with WPMY1-ACTB-RAB5A and in the test with WPMY1-CANX-COX4 was 1 (active) throughout. For the same compound, the phenotypically active in the test on WPMY1-GM130-SQSTM1 [10], in the test with WPMY1-TP53BP1-CLTA and in the test with WPMY1-TUBA1B-RELA was 1 (active) throughout.

Take `CCOC(=O)c1c(CSc2ccccc2)n(C)c2cc(Br)c(O)c(CN(C)C)c12` [arbidol]: the “lowest phenotypically active concentration” value with A549-ACTB-RAB5A [1], in the test with A549-GM130-SQSTM1 [2], in the test on A549-TUBA1B-RELA [3], with HepG2-ACTB-RAB5A [4] and in the test with WPMY1-GM130-SQSTM1 [5] was 9 µM throughout. The phenotypically active is 1 (active) in the test with A549-ACTB-RAB5A [6]; 0 (inactive) in the test on A549-CANX-COX4; 1 (active) in the test on A549-GM130-SQSTM1 [7]; 0 (inactive) in the test on A549-TP53BP1-CLTA; 1 (active) in the test with A549-TUBA1B-RELA [8]; 1 (active) in the test on HepG2-ACTB-RAB5A [9]. For the same compound, the phenotypically active in the test with HepG2-CANX-COX4 was 1 (active); in the test on HepG2-GM130-SQSTM1, 1 (active); in the test with HepG2-TP53BP1-CLTA, 1 (active); in the test on HepG2-TUBA1B-RELA, 1 (active); with WPMY1-ACTB-RAB5A it was 0 (inactive); in the test on WPMY1-CANX-COX4, 0 (inactive). Besides, the figures for the phenotypically active in the test on WPMY1-GM130-SQSTM1 [10], in the test with WPMY1-TP53BP1-CLTA and in the test on WPMY1-TUBA1B-RELA were 1 (active), 0 (inactive) and 0 (inactive), respectively.

As for `Cc1cc2nc(NCCCO)n(CC(=O)c3cc(C(C)(C)C)c(O)c(C(C)(C)C)c3)c2cc1C`, the “lowest phenotypically active concentration” value stood at 3 µM with A549-ACTB-RAB5A [1], 3 µM in the test on A549-GM130-SQSTM1 [2], 9 µM with A549-TUBA1B-RELA [3] and 9 µM with HepG2-ACTB-RAB5A [4]. In addition, the phenotypically active in the test with A549-ACTB-RAB5A [6] was 1 (active); with A549-CANX-COX4, 0 (inactive); with A549-GM130-SQSTM1 [7] it was 1 (active); with A549-TP53BP1-CLTA it was 0 (inactive); with A549-TUBA1B-RELA [8] it was 1 (active); in the test on HepG2-ACTB-RAB5A [9], 1 (active). Further, the phenotypically active in the test on HepG2-CANX-COX4 is 0 (inactive); with HepG2-GM130-SQSTM1 it was 0 (inactive); with HepG2-TP53BP1-CLTA, 0 (inactive); in the test with HepG2-TUBA1B-RELA, 1 (active); with WPMY1-ACTB-RAB5A it was 0 (inactive); with WPMY1-CANX-COX4, 0 (inactive). For the same compound, the phenotypically active in the test on WPMY1-GM130-SQSTM1 [10], with WPMY1-TP53BP1-CLTA and in the test on WPMY1-TUBA1B-RELA was 0 (inactive) in each case.

Consider `CC(=O)O[C@@H]1C[C@H]2C(C)(C)C(=O)C=C[C@]2(C)[C@H]2CC[C@@]3(C)[C@H](c4ccoc4)OC(=O)[C@H]4O[C@]43[C@@]21C` [gedunin], for which the “lowest phenotypically active concentration” value in the test with A549-ACTB-RAB5A [1] was 3 µM; in the test with A549-GM130-SQSTM1 [2], 9 µM; with A549-TUBA1B-RELA [3], 9 µM; in the test on WPMY1-GM130-SQSTM1 [5] it was 9 µM. The phenotypically active is 1 (active) in the test on A549-ACTB-RAB5A [6]; 0 (inactive) in the test with A549-CANX-COX4; 1 (active) in the test with A549-GM130-SQSTM1 [7]; 0 (inactive) with A549-TP53BP1-CLTA; 1 (active) in the test with A549-TUBA1B-RELA [8]; 0 (inactive) in the test on HepG2-ACTB-RAB5A [9]. Besides, the phenotypically active with HepG2-CANX-COX4, in the test on HepG2-GM130-SQSTM1, with HepG2-TP53BP1-CLTA, in the test with HepG2-TUBA1B-RELA, with WPMY1-ACTB-RAB5A and in the test with WPMY1-CANX-COX4 was 1 (active) in each case. The phenotypically active is 1 (active) with WPMY1-GM130-SQSTM1 [10], 0 (inactive) in the test on WPMY1-TP53BP1-CLTA and 0 (inactive) with WPMY1-TUBA1B-RELA.

For the compound `COc1ccc(Cl)cc1NC(=O)Nc1cc(C)nc2ccccc12`, the “lowest phenotypically active concentration” value in the test with A549-ACTB-RAB5A [1], in the test on A549-GM130-SQSTM1 [2], in the test with A549-TUBA1B-RELA [3] and in the test on HepG2-ACTB-RAB5A [4] was 3 µM throughout. Moreover, the phenotypically active in the test with A549-ACTB-RAB5A [6] is 1 (active); with A549-CANX-COX4, 0 (inactive); in the test on A549-GM130-SQSTM1 [7], 1 (active); with A549-TP53BP1-CLTA, 0 (inactive); in the test on A549-TUBA1B-RELA [8] it was 1 (active); in the test with HepG2-ACTB-RAB5A [9], 1 (active). In addition, the phenotypically active in the test on HepG2-CANX-COX4 was 1 (active); in the test with HepG2-GM130-SQSTM1, 1 (active); with HepG2-TP53BP1-CLTA it was 1 (active); in the test on HepG2-TUBA1B-RELA, 1 (active); with WPMY1-ACTB-RAB5A, 0 (inactive); with WPMY1-CANX-COX4 it was 0 (inactive). The phenotypically active with WPMY1-GM130-SQSTM1 [10], in the test on WPMY1-TP53BP1-CLTA and in the test on WPMY1-TUBA1B-RELA was 0 (inactive) throughout.

As for `Clc1ccc2c(c1)C(N1CCNCC1)=Nc1ccccc1O2` [amoxapine], the “lowest phenotypically active concentration” value in the test on A549-ACTB-RAB5A [1] amounted to 3 µM; with A549-GM130-SQSTM1 [2] it was 3 µM; in the test on A549-TUBA1B-RELA [3] it was 3 µM; with HepG2-ACTB-RAB5A [4], 9 µM. For the same compound, the phenotypically active in the test with A549-ACTB-RAB5A [6] was 1 (active); with A549-CANX-COX4, 0 (inactive); in the test with A549-GM130-SQSTM1 [7] it was 1 (active); in the test on A549-TP53BP1-CLTA, 0 (inactive); in the test on A549-TUBA1B-RELA [8], 1 (active); in the test with HepG2-ACTB-RAB5A [9] it was 1 (active). In addition, the phenotypically active in the test on HepG2-CANX-COX4 is 0 (inactive); with HepG2-GM130-SQSTM1, 1 (active); in the test on HepG2-TP53BP1-CLTA it was 0 (inactive); with HepG2-TUBA1B-RELA it was 1 (active); in the test on WPMY1-ACTB-RAB5A, 1 (active); in the test with WPMY1-CANX-COX4 it was 0 (inactive). The phenotypically active with WPMY1-GM130-SQSTM1 [10] was 0 (inactive); in the test with WPMY1-TP53BP1-CLTA, 0 (inactive); in the test with WPMY1-TUBA1B-RELA, 1 (active).
